A short description of assay [1]: NCI Yeast Anticancer Drug Screen. Data for the rad50 strain (AID 155).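 Further: 0% = growth of vehicle-only cultures of the same strain.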 The note with it: S. cerevisiae rad50 strain growth inhibition, stronger effect = higher value; at 50.0 µM unless noted. An outline of the steps: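 Readout: growth inhibition relative to vehicle-treated cultures. Compound exposure was carried out in a genetically defined yeast strain deficient in DNA damage repair.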

Assay [2] in a line: NCI Yeast Anticancer Drug Screen. Data for the mec2-1 strain (AID 157). The note with it: S. cerevisiae mec2-1 strain, stronger effect = higher value; at 50.0 µM unless noted. An outline of the steps:
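Test agents were screened against the mec2-1 yeast strain, with defined DNA repair or cell cycle alteration. Growth was scored as inhibition against vehicle-only controls.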

Assay [3] can be described thus: NCI Yeast Anticancer Drug Screen. Data for the sgs1 mgt1 strain (AID 161).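 Further: 0% = growth of cultures given vehicle only.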 The note with it: S. cerevisiae sgs1 mgt1 strain, stronger effect = higher value; at 50.0 µM unless noted. Summed up: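 Mutant yeast exposed to compound; growth scored against vehicle-only wells.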
A short description of assay [4]: NCI Yeast Anticancer Drug Screen. Data for the cln2 rad14 strain (AID 165).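 Further: 0% = growth equal to vehicle treated cultures.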 The note with it: S. cerevisiae cln2 rad14 strain, stronger effect = higher value; at 50.0 µM unless noted. Summed up: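 Growth of compound-exposed yeast (cln2 rad14 genotype) measured and expressed as inhibition relative to vehicle.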
The nature of assay [5]: NCI Yeast Anticancer Drug Screen. Data for the bub3 strain (AID 167). The note with it: S. cerevisiae bub3 mutant strain, stronger effect = higher value; at 50.0 µM unless noted. An outline of the steps: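 Readout: yeast growth inhibition, expressed relative to vehicle-only wells. The test organism is a mutant strain from a panel with lesions in DNA repair or checkpoint genes.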
The nature of assay [6]: NCI Yeast Anticancer Drug Screen. Data for the mlh1 rad18 strain (AID 175). The note with it: S. cerevisiae mlh1 rad18 strain growth inhibition, stronger effect = higher value; at 50.0 µM unless noted. An outline of the steps: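 In this whole-cell yeast screen, a strain with altered DNA damage repair is challenged with compound, and its growth is measured against matched vehicle-treated controls.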

“And” between values parts separate entries of the source, which are not always exact repeats. Equal entries are not always repeated. The panel holds about 79,000 compounds, 15% with a hit somewhere; the sample as a whole holds those more often. Unmarked numbers belong to inactive results. The source made the active and inactive calls. No stated cut-off is given here; in the data, active means growth inhibition above about 70%; inactive means the rest.

On to `ClC1c2cccc3cccc(c23)C1Cl` (stereo not given), for which the growth inhibition in assay [1] was 6.95%; in assay [2], 8.75%; in assay [3] it was -0.6%; in assay [4], 4.45%; in assay [5], 7.5%; in assay [6], 10.7%.

For the compound `Cc1ccc([N+](=O)[O-])cc1NC(=O)N(Cc1ccccc1)Cc1ccccc1`, the growth inhibition in assay [1] was 8.7%; in assay [2] it was 1.5%; in assay [3], 10.8%; in assay [4] it was 9.4%; in assay [5], 17.3%; in assay [6], -0.05%.

Regarding `COc1cc(C(CC(=O)O)C(=O)O)c([N+](=O)[O-])cc1OC` (stereo not given), the growth inhibition in assay [1] was -23.2%; in assay [2], 1.1%; in assay [3], 2.2%; in assay [4], 0%; in assay [5], 24.5%; in assay [6], 7.4%.

In the case of `CC(Oc1ccccc1)C(=O)NC(=S)Nc1cccc2ccccc12` (stereo not given), the growth inhibition in assay [1] was -10.2%; in assay [2] it was -3.5%; in assay [3] it was -3.35%; in assay [4], -19.6%; in assay [5] it was 20.9%; in assay [6], 4.85%.

On to `Cc1c(C)c(C(=O)Cc2ccccc2)c(C)c(C(=O)Cc2ccccc2)c1C`, for which the growth inhibition was 19.6% in assay [1]; -1.8% in assay [2]; -15.3% in assay [3]; 12.3% in assay [4]; 5.55% in assay [5]; 0.65% in assay [6].

As for `CSc1nc2c([nH]1)c(=O)n(C)c(=S)n2C`, the growth inhibition in assay [1] is 4.95%; in assay [2], 6.05%; in assay [3] it was -0.85%; in assay [4], 12.1%; in assay [5], 0.4%; in assay [6] it was -4.25%.

For `CCOC(Cc1ccccc1)OCC`, the growth inhibition was 20.9% in assay [1]; 19.9% in assay [2]; 18.4% in assay [3]; -0.7% in assay [4]; 10.9% in assay [5]; 12.7% in assay [6].

For `COc1ccc(NC2Oc3cc4c(cc3C(c3cc(OC)c(O)c(OC)c3)C2C)OCO4)cc1` (stereo not given), the growth inhibition in assay [1] is 5.1%; in assay [2], 0.1%; in assay [3], -6.15%; in assay [4] it was 2.65%; in assay [5], 6.6%; in assay [6], 4.8%.

For the compound `CCOC(=O)N1C(=O)C2C3C=CC(C2C1=O)C1C2C(=O)N(C(=O)OCC)C(=O)C2C31` (stereo not given), the growth inhibition in assay [1] is 1.4%; in assay [2], -3.15%; in assay [3] it was -37.4%; in assay [4], -0.55%; in assay [5] it was -19.9%; in assay [6], -37.6%.

`Cc1sc2nc3n(c(=O)c2c1C)N=CN(c1ccc(Cl)cc1)C3`: the growth inhibition in assay [1] is 5.5%; in assay [2], 5.1%; in assay [3], 7.8%; in assay [4], -3.15%; in assay [5], 0.05%; in assay [6], -45.2%.

As to `O=C1CN(CCN2CC(=O)N(CN3CCOCC3)C(=O)C2)CC(=O)N1CN1CCOCC1`, the growth inhibition was 9.55% in assay [1]; 3% in assay [2]; 2.6% in assay [3]; 3.8% in assay [4]; -16.1% in assay [5]; 83.9% (active) in assay [6].

`N#Cc1cccc2c1Nc1ccccc1S2`: the growth inhibition was -9.75% in assay [1]; -21.8% in assay [2]; -10.7% in assay [3]; 8.8% in assay [4]; 5.9% in assay [5]; -19.9% in assay [6].

`CN(c1ccccc1)c1c(Cl)c(=O)oc2c1ccc1nc(-c3ccccc3)sc12`: the growth inhibition is 44.6% in assay [1]; 24.8% in assay [2]; 35.7% in assay [3]; 43.5% in assay [4]; -4.3% in assay [5]; 32.9% in assay [6].

`COC(=O)NC(=O)c1cn(CCCOC(=O)CCCCCCCCC(=O)OCCCn2cc(C(=O)NC(=O)OC)c(=O)[nH]c2=O)c(=O)[nH]c1=O`: the growth inhibition in assay [1] was -13.5%; in assay [2], -3.8%; in assay [3], -7.45%; in assay [4], 9.9%; in assay [5], 13.3%; in assay [6], -12.4%.

For `CS(=O)(=O)c1ncc(Br)cn1`, the growth inhibition is 15.6% in assay [1]; -6.85% in assay [2]; 5.45% in assay [3]; 17.1% in assay [4]; 6.4% in assay [5]; 7.75% in assay [6].

Take `O=C1NC(=O)C2C3OC(C(Cl)C3Cl)C12` (stereo not given): the growth inhibition in assay [1] was 0.8% and 18.2%; in assay [2] it was -19.5% and 11.5%; in assay [3], -7.85% and 12.5%; in assay [4] it was 20.4% and 42.7%; in assay [5], -4.95% and 7.95%; in assay [6], -7.85% and -1.25%.

On to `COC(=O)c1cc(C(=O)OC)c(CC(=O)C(=O)NC2C3CC4CC(C3)CC2C4)nc1CC(=O)C(=O)NC1C2CC3CC(C2)CC1C3` (stereo not given), for which the growth inhibition in assay [1] was 0.5%; in assay [2] it was 25.2%; in assay [3], -11.9%; in assay [4], 10.2%; in assay [5] it was 13.7%; in assay [6] it was 10.9%.

`Cc1cc2c(c(C(=O)O)c1C)-c1cccc(Cl)c1C2=O`: the growth inhibition is -15.7% in assay [1]; -2.3% in assay [2]; -23.2% in assay [3]; -20.2% in assay [4]; -13.3% in assay [5]; -27.4% in assay [6].

As to `C=C(C)C(C(=O)OCC)C(=O)OCC`, the growth inhibition was 3.4% in assay [1]; -2.75% in assay [2]; 7.4% in assay [3]; 10.5% in assay [4]; -21.8% in assay [5]; -4.85% in assay [6].

`COC(=O)C(Br)C(Br)c1cc(OC)c(OC)c(OC)c1` (stereo not given): the growth inhibition in assay [1] is 48.2%; in assay [2], 9.6%; in assay [3], 2.3%; in assay [4] it was 40%; in assay [5], 10.4%; in assay [6], 14.2%.

Turning to `O=C(Nc1ccc(S(=O)(=O)c2ccc(F)cc2)cc1)OC1CCCCC1`, the growth inhibition is 35.9% in assay [1]; 5.85% in assay [2]; 38.9% in assay [3]; 18.1% in assay [4]; 4.4% in assay [5]; 18.4% in assay [6].

Turning to `COc1nc(NC2OC(CO)C(O)C(O)C2O)c(C(=O)CCl)c(=O)n1C` (stereo not given), the growth inhibition in assay [1] is 3.9%; in assay [2] it was 4.2%; in assay [3], -15.8%; in assay [4], -7.45%; in assay [5], -3.4%; in assay [6], 4.05%.

On to `COC1(OC)C(C#N)=C(c2ccccc2)C1(OC)OC`, for which the growth inhibition was -8% in assay [1]; -6.25% in assay [2]; -6.5% in assay [3]; -19.9% in assay [4]; -14% in assay [5]; -6.8% in assay [6].

Regarding `C/C(=N/NC(N)=S)c1ccc([N+](=O)[O-])cc1`, the growth inhibition in assay [1] was 75.7% (active); in assay [2], -8.8%; in assay [3] it was -8.6%; in assay [4], -64.7%; in assay [5], -12.4%; in assay [6], -2.3%.

Regarding `Cc1ccc(NC(=O)CC/C(CC(=O)C(C)(C)C)=N/NC(=O)c2cc3ccccc3cc2O)cc1C`, the growth inhibition in assay [1] was 27.9%; in assay [2], 21.1%; in assay [3], 0.35%; in assay [4] it was -0.35%; in assay [5] it was 28.4%; in assay [6] it was 14.8%.

On to `CCCCCCCCCC=O`, for which the growth inhibition in assay [1] is -2.05%; in assay [2], 8%; in assay [3] it was -11.5%; in assay [4], 10.6%; in assay [5] it was 23.7%; in assay [6] it was 6.8%.

Regarding `CC(=O)NNc1nc(C)c(C(/C=C/c2ccc(Cl)cc2)=N/NC(=O)C[N+](C)(C)C)s1`, the growth inhibition in assay [1] was 15.1%; in assay [2], 7.25%; in assay [3] it was 9.15%; in assay [4], 21.8%; in assay [5], 21.4%; in assay [6], -0.25%.

In the case of `Cc1cc(C)c2ccc(Cl)nc2n1`, the growth inhibition in assay [1] was -6.75%; in assay [2], 0.55%; in assay [3], -7.35%; in assay [4], 9.35%; in assay [5], -4.35%; in assay [6], 6.1%.

For `CC(C)NCC(O)c1ccc(O)c(O)c1` (stereo not given), the growth inhibition was 31.9% and -20.8% in assay [1]; -10.6% and -23.4% in assay [2]; -3.35% and 16.2% in assay [3]; 14.7% and -52% in assay [4]; 18.7% and 27.4% in assay [5]; -0.1% and -4.95% in assay [6].

As to `COC(=O)C(Cc1ccccc1)N=Cc1c(O)c(O)c(C(C)C)c2cc(C)c(-c3c(C)cc4c(C(C)C)c(O)c(O)c(C=NC(Cc5ccccc5)C(=O)OC)c4c3O)c(O)c12` (stereo not given), the growth inhibition in assay [1] is 19.7%; in assay [2], 9.7%; in assay [3] it was 11.7%; in assay [4], 17.1%; in assay [5], 16.1%; in assay [6], 4.75%.

With `CCCCC(CC)CCC(C)O` (stereo not given), the growth inhibition in assay [1] was -6.75%; in assay [2] it was -4.75%; in assay [3] it was 25.6%; in assay [4], -40.4%; in assay [5], -16.8%; in assay [6], -14.7%.

Take `C=CCOC(=O)COc1ccc(Cl)cc1`: the growth inhibition in assay [1] is -0.95%; in assay [2] it was -8.1%; in assay [3] it was -12.3%; in assay [4] it was -2.15%; in assay [5] it was -7.75%; in assay [6], 0.55%.

For `COc1cc(CCCC(C(=O)O)C(=O)O)cc(OC)c1OC`, the growth inhibition in assay [1] was 14.2%; in assay [2], -13.3%; in assay [3], -11.9%; in assay [4] it was 15.8%; in assay [5], -0.9%; in assay [6], 11.7%.

Turning to `O=[N+]([O-])c1cc(COc2ccc(Cl)c(Cl)c2)ccc1Cl`, the growth inhibition in assay [1] is 1.8%; in assay [2], 30.3%; in assay [3], 38.5%; in assay [4], -0.95%; in assay [5], 46.4%; in assay [6] it was 35.8%.

For the compound `NC(=O)c1ccc(F)cc1`, the growth inhibition in assay [1] is -42.3%; in assay [2], -29.6%; in assay [3] it was -7.7%; in assay [4] it was -16.1%; in assay [5] it was -18.2%; in assay [6], -10.5%.

The record behind these values is PubChem BioAssay (NCI).
